Sfp PPTase inh: Sfp phosphopantetheinyl transferase inhibition | Biochemical Sfp PPTase activity, qHTS | 310,000 compounds, 3.5% hits | Q9F4F7 | Potency, µM, for the others: largest response in the series, negative = inhibition, hits mostly inhibitors;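 note: the enzyme is Sfp with the accession as filed and its product quenches rhodamine fluorescence; 0% = enzyme reaction without inhibitor and -100% = no enzyme wells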
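Fluorescence-quenching assay with 15 nM Sfp, 5 uM rhodamine-CoA and 12.5 uM BHQ-2-labelled ybbR peptide in pH 7.6 Hepes/MgCl2 buffer. Enzyme was pre-incubated with compound for 15 min at room temperature. Rate was taken from the 30-min fluorescence change (525/598 nm).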
BAZ2B inh: BAZ2B (human) inhibition | Q9UIF8 | AlphaScreen BAZ2B-H3K14Ac peptide displacement | Potency, µM (doses to about 114 µM), inactives show at the top dose activity change, negative = inhibition, usual class: inhibitors | AID 504333 | 360,000 compounds, 4.4% hits; note: % is set by controls: 0 for no effect and ±100 for the full control effect; nearly all actives have a fitted effect of over 60% in size
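AlphaScreen displacement: compounds (up to 110uM) incubated 30 min at room temperature with a preformed 50 nM BAZ2B/50 nM biotinylated H3K14Ac peptide complex in PBS pH 7.4 with Tween-20. Donor and acceptor beads at 10 ug/mL final added, 20 min light-protected before reading.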
TDP1 inh: TDP1 (human) enzyme inhibition | AID 485290 | 350,000 compounds, 0.28% hits | Q9NUW8 | recombinant TDP1, AlphaScreen DNA substrate cleavage | Potency, µM (series often up to 130 µM), inactives show top-dose activity change, negative = inhibition, hits mostly inhibitors; note: % is set by controls: 0 for no effect and ±100 for the full control effect; nearly all actives have a fitted effect of over 40% in size
Target sequence (Q9NUW8 whole entry, looked up): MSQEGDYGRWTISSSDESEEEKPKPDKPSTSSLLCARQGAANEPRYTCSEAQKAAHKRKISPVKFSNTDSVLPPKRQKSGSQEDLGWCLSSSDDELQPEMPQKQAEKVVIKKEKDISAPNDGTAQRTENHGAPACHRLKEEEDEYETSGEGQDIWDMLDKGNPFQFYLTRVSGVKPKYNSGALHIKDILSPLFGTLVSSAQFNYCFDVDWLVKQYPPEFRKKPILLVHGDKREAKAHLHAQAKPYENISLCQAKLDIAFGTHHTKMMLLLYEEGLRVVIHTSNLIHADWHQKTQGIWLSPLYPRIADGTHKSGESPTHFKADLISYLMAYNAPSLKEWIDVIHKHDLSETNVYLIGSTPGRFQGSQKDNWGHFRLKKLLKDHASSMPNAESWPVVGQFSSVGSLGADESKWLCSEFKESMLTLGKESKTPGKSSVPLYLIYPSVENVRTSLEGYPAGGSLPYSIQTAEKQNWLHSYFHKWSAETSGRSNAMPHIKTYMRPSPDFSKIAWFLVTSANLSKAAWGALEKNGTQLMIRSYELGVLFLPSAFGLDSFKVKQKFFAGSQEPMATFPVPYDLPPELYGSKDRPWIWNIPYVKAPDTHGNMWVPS
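Recombinant E. coli-expressed Tdp1 (1 nM) preincubated with compound 15 min at RT, then 5'-biotin/3'-phosphotyrosine-FITC DNA substrate (15 nM) added for 5 min. AlphaScreen beads (10 ug/ml) added, 10 min RT; tyrosine-FITC cleavage read as signal loss.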
JMJD2A Tudor inh: JMJD2A Tudor domain (human) inhibition; AID 504339; O75164; AlphaScreen JMJD2A-Tudor / H3K4me3 peptide binding; 390,000 compounds, 4.4% hits; Potency, µM (doses to about 114 µM), without a hit: top-dose activity change, negative = inhibition, most hits filed as inhibitors; note: % is set by controls: 0 for no effect and ±100 for the full control effect; nearly all actives have a fitted effect of over 50% in size
G9a inh: G9a (human) methyltransferase inhibition. G9a H3K9 monomethylation, AlphaScreen, 2 h. Potency, µM (highest dose often 102 µM), inactives show top-dose activity, negative = inhibition, hits mostly inhibitors. 350,000 compounds, 8.8% hits. AID 504332; note: % is set by controls: 0 for no effect and ±100 for the full control effect; nearly all actives have a fitted effect of over 75% in size
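AlphaScreen read-out: biotin-H3K9 peptide (500 nM) methylation by 20 nM enzyme with 20 uM SAM, 2 h at room temperature after 15 min compound preincubation; anti-monomethyl H3K9 antibody plus donor/acceptor beads, 10 min dark.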
HP1b chromo inh: inhibitors of HP1-beta chromodomain binding to methylated histone tails; AlphaScreen HP1-beta / biotin-H3K9me3 peptide binding; Potency, µM (titrated, usually from 114 µM), inactives show at the highest dose activity change, negative = inhibition, hits mostly inhibitors; 390,000 compounds, 0.56% hits; AID 540317; note: nearly all actives have a fitted effect of over 70% in size
Target sequence (P83916 whole entry, looked up): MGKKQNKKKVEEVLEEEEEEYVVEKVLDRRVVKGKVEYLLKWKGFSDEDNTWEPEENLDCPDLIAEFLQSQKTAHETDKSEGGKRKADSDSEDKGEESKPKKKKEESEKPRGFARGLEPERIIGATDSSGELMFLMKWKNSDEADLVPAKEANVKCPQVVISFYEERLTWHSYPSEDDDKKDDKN
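AlphaScreen: HP1-beta (50 nM) preformed 30 min with biotin-H3(1-18)K9me3 peptide (50 nM) in PBS pH 7.4, 0.01% Tween-20. Compound added for 30 min at RT, then streptavidin donor/nickel chelate acceptor beads (10 ug/mL) for 30 min.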
* = called active by the depositor; ? = inconclusive; / = not tested or not shown; [ ] = another dose, or the depositor's remark. Hits are enriched below; roughly 12% of the tested compounds scored in any of these assays. Calls come from the whole dose curve; as a rule, active = well fitted curve in the direction sought with a large enough effect; inconclusive = small, poorly fitted or top-dose-only effect, or another doubt; inactive = no such curve, though single readings can be large; an effect the other way counts as inactive or inconclusive. Potency is the fitted concentration of half-maximal effect.

SMILES | Sfp PPTase inh | BAZ2B inh | TDP1 inh | JMJD2A Tudor inh | G9a inh | HP1b chromo inh
O=C(CSc1nnnn1-c1ccccc1)NC1CCCc2ccccc21 (centres undefined) | 6.7% | 2.5% | 0.0% | 14.4% | 35.5µM* | 50.0%
Cc1ccc(C)c(CN2C(=O)c3ccccc3S(=O)c3ccc(C(=O)N4CCN(c5ccccn5)CC4)cc32)c1 (centres undefined) | -3.8% | ? | 2.3% | -28.7% | -8.5% | 23.1%
O=C(c1ccc(Cl)c(S(=O)(=O)N2CCOCC2)c1)N(c1ccccn1)C1CCCCC1 | 12.8% | -5.9% | -1.2% | -31.9% | -35.5% | 7.3%
CCOCC(=O)Nc1ccc([N+](=O)[O-])cc1C | 16.0% | 9.9% | 2.7% | ? | -43.2% | 18.4%
Cc1ccc(C(=O)c2oc3ccccc3c2NC(=O)COc2ccccc2Cl)cc1 | / | 50.1µM* | 3.2% | -8.6% | -38.2%[59 µM] | 37.0%
COc1ccccc1C(=O)NC(CCSC)C(=O)NCCCn1nc(C)cc1C (centres undefined) | / | -6.2% | / | -7.6% | 19.6%[0.501 µM] | 21.1%
CSC(SC)=C(C#N)C(=O)c1ccccc1 | 7.94µM* | -18.0% | 5.7% | -2.8% | 50.1µM* | -19.6%
COc1cc2nc(=S)n(CCCN3CCOCC3)c(N)c2cc1OC | 50.1µM* | -21.5% | 0.0% | -16.0% | ? | 22.2%
O=[N+]([O-])c1ccc(/C=N/N2CCN(Cc3ccccc3)CC2)cc1 | -0.9% | 12.6µM* | / | 44.7µM* | 50.1µM* | ?
CCOC(=O)C1(Cc2cccc(F)c2)CCN(Cc2cnn(CC)c2)CC1 | 21.0% | 3.6% | 0.0% | 4.5%[11.4 µM] | 10.8% | 26.4%
Oc1ccccc1C=NNC(=S)Nc1ccc(F)cc1 | / | / | / | 56.2µM* | / | 16.7%
Oc1cccc(C2c3[nH]c4ccccc4c3CCN2Cc2ccoc2)c1 (centres undefined) | 5.2% | ? | 0.0% | ? | -39.4% | -16.2%
CCOC(=O)C1=C(C)N=C2SC(C(=O)OC)=CC(=O)N2C1c1cccc(OC)c1 (centres undefined) | ? | ? | -1.1% | ? | 7.0% | 0.2%
COc1ccc(C2CC2/C(=N/O)c2ccccc2)cc1 (centres undefined) | 0.1% | -2.7% | 5.9% | 14.1µM* | 20.2% | ?
Cn1ncc(C(N)=O)c1NC(=S)NC(=O)c1ccc(Br)o1 | -86.6% | -27.9% | -5.0% | -11.6% | 17.8µM* | -8.2%
O=C(Nc1ccccc1)c1ccc(S(=O)(=O)N2CCCCC2)cc1 | 3.1% | -1.3% | 2.6% | -16.3% | -0.7%[59 µM] | 33.6%
O=S(=O)(Nc1ccc(Br)cc1)c1cccc(NC(=S)NCCN2CCOCC2)c1 | ? | -14.6% | 8.2% | -14.0% | 31.6µM* | -14.2%
COc1ccc(CN2CCNC(=O)C2CC(=O)N(C)CC2CCOCC2)cc1OC (centres undefined) | 2.7% | -16.1% | 5.5% | -3.6% | 79.4µM* | 32.0%
Clc1ccc(CSc2nnc(-c3ccccn3)n2Cc2ccco2)c(Cl)c1 | 50.1µM* | -4.7% | 5.7% | ? | 50.1µM* | 19.5%
COc1ccc(CNC(=O)CN2C(=O)CCn3nc(-c4cn(C)c5ccccc45)cc32)cc1 | / | -24.2% | 7.7% | -29.7% | -6.8%[59 µM] | 7.8%[57 µM]
Cc1cc(=O)[nH]c(N/N=C/c2ccc(F)cc2)n1 | -15.4% | 0.5% | / | -19.7% | ? | 16.1%
Oc1ccccc1C1C=C(c2ccc3c(c2)OCO3)NC(c2ccc(Br)cc2)N1 (centres undefined) | / | / | 1.9% | -16.9%[57.1 µM] | / | 14.9%[57 µM]
O=C(Cc1c(O)c2ccccc2[nH]c1=O)NCc1ccccc1F | -8.7% | -1.7% | -7.4% | -5.0% | 70.8µM* | 17.5%
COCCNCCCOc1ccc(C(C)(C)c2ccccc2)cc1 | 15.8µM* | 35.5µM* | -1.1% | 0.794µM* | 10µM* | ?
COc1ccc(-c2csc(Nc3ncccc3C)n2)cc1 | 3.8% | -9.3% | -1.2% | ? | 17.8µM* | -1.6%
SMILES | Sfp PPTase inh | BAZ2B inh | TDP1 inh | JMJD2A Tudor inh | G9a inh | HP1b chromo inh
O=C(NNc1c2ccccc2nc2ccccc12)c1ccc(O)cc1O | -13.6% | 20µM* | 11.2% | 39.8µM* | ? | ?
O=C1c2ccccc2C(=O)C1(c1ccccc1)N1CCN(c2cccc(C(F)(F)F)c2)CC1 | / | ? | 7.5% | ? | 10µM* | -12.4%
Brc1ccc(Nc2nc(-c3cccnc3)cs2)cc1 | 44.7µM* | -15.2% | 6.5% | -21.8% | 31.6µM* | 30.7%
C/C(=N\NC(=O)COc1ccc(C(C)(C)C)cc1)c1ccc2c(c1)OCCO2 | 16.7% | -33.7% | 0.0% | ? | 5.1%[59 µM] | 7.5%
Cc1cc2oc(=O)c(CC(=O)O)c(C)c2c2occ(-c3ccc(F)cc3)c12 | / | -12.6% | 2.5% | -19.1% | -21.9%[59 µM] | 30.2%
O=C1NC(=S)N/C1=C\c1cccc([N+](=O)[O-])c1 | 56.2µM* | -3.4% | 1.8% | 1.0% | 50.1µM* | 16.1%
CC1(C(=O)OCC(=O)Nc2ccc3ccccc3c2)CC1(Cl)Cl (centres undefined) | 20.7% | 2.3% | -12.8% | 1.4% | 26.2% | 92.5%
CCN1CCN(C(=O)NCc2ccccc2)CC1 | -9.2% | -2.7% | / | 1.58µM* | 22.4µM* | ?
CC1CC(c2ccccc2)n2nc(NC(=O)CCc3ccccc3)nc2N1 (centres undefined) | 12.1% | 50.1µM* | 0.0% | 79.4µM* | 0.7%[59 µM] | 53.9%
COc1cccc(NC(=O)Cn2c(=O)n(CCCCC(=O)NCc3ccccc3Cl)c(=O)c3ccccc32)c1 | / | 1.0% | 4.5% | 0.0% | 5.3%[59 µM] | 24.0%
O=C(O)c1cc(S(=O)(=O)N2CCN(S(=O)(=O)c3ccc4ccccc4c3)CC2)ccc1Br | / | / | 35.5µM* | -29.1% | / | 18.2%
CNC(=O)N(O)C1N(/N=C/c2ccccc2O)C(=S)SC1(C)C (centres undefined) | 44.7µM* | -7.0% | 8.3% | -13.8% | / | 38.1%
COc1cc2[nH]c(=S)nc(NCc3ccccc3)c2cc1OC | 5.9% | -0.5% | / | -17.8% | ? | 39.8%
CCOC(=O)C1=C(C(C)=O)C(c2cccnc2)C(C#N)=C(N)O1 (centres undefined) | -17.3% | -7.1% | 2.3% | ? | -4.2%[12.7 µM] | 17.2%
O=C(CSc1nnc(-c2ccccn2)n1Cc1ccco1)c1ccc(-c2ccccc2)cc1 | -26.4% | -3.9% | 5.3% | -30.6% | 44.7µM* | 4.7%
S=C(NCc1cccnc1)Nc1ccc(Oc2ccccc2)cc1 | 39.8µM* | ? | 0.0% | -26.4% | / | -9.2%
CCN(CC)C(c1ccc(C)cc1)c1nnnn1C1CCCCC1 (centres undefined) | 3.3% | 7.4% | -5.3% | -30.6% | 3.9%[59 µM] | 25.6%
COc1ccc(C(C)(C)C)cc1NC(=O)COC(=O)c1ccc([N+](=O)[O-])o1 | -23.4% | ? | 10.3% | 20µM* | 39.8µM* | ?

Screening results deposited in PubChem by National Center for Advancing Translational Sciences (NCATS).
